Hits are enriched below; roughly 27% of the tested compounds scored in any of these assays.
CYP2C9 inh: blockers of cytochrome P450 2C9 activity – biochemical, luminescence, ADME assay, primary screen; P11712; CYP2C9 Supersomes, luciferin-H conversion; inhibition, % at 5 µM; 20% of 96,000 active; AID 777, 2007;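 active = blocking of liver enzyme CYP2C9 beyond about 50% at 5 µM, limit read from the data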
CYP2C9 activ: human CYP2C9 activators, primary screen, biochemical, luminescence; 1.4% of 96,000 active; activation factor at 5 µM; AID 1024, 2008; recombinant CYP2C9, luciferin-H conversion; hits give high values; factor 1 = untreated enzyme, 0 = blocked;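 active = activation factor of 2 or more for CYP2C9 at a 5 µM dose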
Cav3 T inh: Cav3.2 calcium influx blockers – cell-based, Fluo-4 calcium fluorescence, FDSS, MLSMR library, primary screen. Voltage-dependent T-type calcium channel subunit alpha-1H (Homo sapiens), O95180. Cav3.2-expressing cells; hits give low values. B-score at 10 µM. 4% of 100,000 active. AID 449739, 2010;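 active = single-dose well whose peak fluorescence ratio is a statistical outlier from its plate by either plate-standardised score or position-corrected B-score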
CYP2C19 inhib: blockers of cytochrome P450 2C19 activity – biochemical, luminescence, ADME assay, primary screen; 21% of 96,000 active; CYP2C19 Supersomes, luciferin-H EGE luminescence, 30 min; inhibition, % at 5 µM; AID 778, 2007;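 active = CYP2C19 inhibition above a set limit at 5 µM in the primary screen, cut at about 50% in these data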
Target sequence (P33261 whole entry, looked up): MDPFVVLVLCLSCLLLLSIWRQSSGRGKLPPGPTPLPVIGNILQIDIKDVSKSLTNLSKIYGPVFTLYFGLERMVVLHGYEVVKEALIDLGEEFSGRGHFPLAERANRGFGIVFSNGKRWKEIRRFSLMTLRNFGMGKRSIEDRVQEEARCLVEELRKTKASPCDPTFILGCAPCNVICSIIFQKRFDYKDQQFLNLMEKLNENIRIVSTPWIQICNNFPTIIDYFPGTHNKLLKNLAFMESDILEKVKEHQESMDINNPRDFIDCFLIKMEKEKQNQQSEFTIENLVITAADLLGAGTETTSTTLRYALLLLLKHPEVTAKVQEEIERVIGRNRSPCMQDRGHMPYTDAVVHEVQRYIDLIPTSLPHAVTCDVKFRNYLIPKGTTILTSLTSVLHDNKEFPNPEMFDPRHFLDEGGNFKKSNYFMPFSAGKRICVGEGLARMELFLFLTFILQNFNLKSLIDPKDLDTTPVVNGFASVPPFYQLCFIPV
CYP2C19 activ: human CYP2C19 activators, primary screen, biochemical, luminescence; Cytochrome P450 2C19 (Homo sapiens), P33261; recombinant CYP2C19, luciferin-H EGE luminescence; hits give high values; 0 = fully inhibited enzyme, 1 = untreated enzyme; activation factor at 5 µM; 96,000 tested, under 10 active;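 active = activation factor of at least 2 at 5 µM in the primary screen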
Numbers stand for hits; 0 = inactive; - = no result given.

SMILES | CYP2C9 inh | CYP2C9 activ | Cav3 T inh | CYP2C19 inhib | CYP2C19 activ
CCc1ccccc1NC(=O)CCN1C(=O)c2ccccc2C1=O | 0 | 0 | - | 0 | 0
Cc1ccc(-c2nc3ccccc3s2)cc1NC(=S)NC(=O)c1ccccc1 | 0 | 0 | 0 | 0 | 0
O=S(=O)(Nc1ccccc1)c1ccc(Oc2ncc(C(F)(F)F)cc2Cl)cc1 | 0 | 0 | 0 | 0 | 0
COc1ccc(C(=O)NCCn2ccc3ccccc32)c(OC)c1 | 0 | 0 | 0 | 100 | 0
O=S1(=O)c2ccccc2C(CCO)N1Cc1ccccc1 (stereo not given) | - | - | 0 | - | -
Cc1ccccc1OCC(=O)N(Cc1nc(-c2ccccc2)no1)C(C)C | 0 | 0 | -4.28 | 57.3 | 0
O=C(NCc1ccccc1)c1cccc(S(=O)(=O)N2CCOCC2)c1 | 0 | 0 | - | 0 | 0
CC(C)NS(=O)(=O)c1ccc(OCC(=O)NCc2ccccc2)cc1 | 61 | 0 | 0 | 0 | 0
O=C1C(c2ccc(F)cc2)N(Cc2ccc3c(c2)OCO3)C(=O)CN1C1CCCCCC1 (stereo not given) | 55.8 | 0 | 0 | 0 | 0
CC(NC(=O)c1nn(C)c(=O)c2ccccc12)c1ccc(F)cc1 (stereo not given) | 64.4 | 0 | 0 | 0 | 0
Cc1ccc(-c2noc(CN3CCC(C(N)=O)CC3)n2)cc1 | 0 | 0 | - | 0 | 0
Cc1nc2ccccc2c(=O)n1NC(=O)COc1ccccc1 | 0 | 0 | 0 | 0 | 0
Cc1cc(C(=O)CSc2nc(N)cc(N)n2)c(C)n1CCc1ccc(F)cc1 | 53 | 0 | 0 | 76 | 0
C=CC(C)(C)c1cc2cc3ccoc3cc2oc1=O | - | - | 0 | - | -
CCC(CC)C(=O)Nc1cccc(/C(C)=N/NC(=O)c2ccccc2Cl)c1 | 0 | 0 | 0 | 51 | 0
O=C(Nc1ccn(Cc2c(F)c(F)cc(F)c2F)n1)c1ccc(COc2ccc(Cl)cc2Cl)o1 | 99 | 0 | 0 | 92 | 0
O=C(NNS(=O)(=O)c1ccc([N+](=O)[O-])cc1)c1cnn(-c2ccccc2)c1-n1cccc1 | - | - | 0 | - | -
Cc1nc(SCC(=O)NCCc2ccccc2)nc(C)c1C | 0 | 0 | 0 | 80 | 0
COC(=O)CC1C(=O)NCCN1C(=O)NC1CCCCC1 (stereo not given) | 0 | 0 | 0 | 0 | 0
O=C(Nc1ccc2c(c1)OCCO2)C1CCN(c2cnccn2)CC1 | 0 | 0 | 0 | 0 | 0
Cc1ccccc1C(=O)NNC(=O)c1ccc(F)cc1 | 0 | 0 | 0 | 61.8 | 0
FC(F)(F)c1cc(C(F)(F)F)c2ccc(N3CCN(c4ncccn4)CC3)nc2n1 | 0 | 0 | 0 | 0 | 0
COc1ccc(-c2ccc3oc(-c4ccc(OC)cc4)c(C#CCCO)c3c2)cc1 | - | - | 0 | - | -
COc1cc(S(=O)(=O)NC2CCCC2)ccc1Cl | 0 | 3 | 0 | 93.7 | 0
C=CCn1c(=O)c2ccccc2n2c(Sc3nnnn3-c3ccccc3)nnc12 | 0 | 0 | 0 | 0 | 0
SMILES | CYP2C9 inh | CYP2C9 activ | Cav3 T inh | CYP2C19 inhib | CYP2C19 activ
CCOC(=O)C1CCCn2c1nc1sc3c(c1c2=O)CCCC3 (stereo not given) | 77.0 | 0 | 0 | 65.7 | 0
COc1ccc(-n2ccc(-c3nn(-c4cccc(C(F)(F)F)c4)ccc3=O)n2)cc1 | 83.0 | 0 | -4.39 | 82.0 | 0
COc1ccc(C(=O)NCCSCc2ccc(C)cc2)cc1 | 53 | 0 | -5.6 | 55 | 0
COCCN(CC(=O)Nc1cccc(C)c1)S(=O)(=O)c1ccc(S(=O)(=O)N2CCCC2)cc1 | 61 | 0 | 0 | 0 | 0
Cn1nc(C(=O)NCc2cccnc2)c2ccccc2c1=O | 59.6 | 0 | 0 | 77.6 | 0
CC(C)CO/C(=N/S(=O)(=O)c1ccccc1)c1ccccc1 | 78 | 0 | -4.1 | 76 | 0
COC(=O)c1ccc(NC(=O)CCNS(=O)(=O)c2cccc3nonc23)cc1 | 0 | 0 | - | 72 | 0
NC(=O)CC(NC(=O)Cc1cccc2ccccc12)c1ccc(NC2CCCCCCC2)c([N+](=O)[O-])c1 (stereo not given) | - | - | 0 | - | -
